# According to PubChem BioAssay:
# Unmarked numbers belong to inactive results. For some assays here: Results with a measured potency or affinity are listed apart. Calls of active or inactive are those of the source. Unless noted, no rule for the calls is given here.
# Tests used:
# [1] = antimalarial activity against Dd2 strain (AID 2302;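 active = growth inhibition above 50% at the single 2 µM test dose, taken to imply half-maximal potency below 2 µM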;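 also: 0% = DMSO untreated growth and 100% = chloroquine plus artemisinin killed control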); settings: P. falciparum Dd2 in RBCs, LDH growth readout, 72 h; at 2 µM; active compounds read high
# [2] = HepG2 cytotoxicity, primary screen, cytotoxicity control for P. falciparum antimalarial project, cell-based, ATP luminescence (AID 2303;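 active = inhibition above 50%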;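 also: 0% = DMSO wells and 100% = digitonin-killed cells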); settings: HepG2 viability, 24-48 h, at 10 µM, active compounds read high
# [3] = target: L-lactate dehydrogenase (Plasmodium falciparum (isolate CDC / Honduras)) (UniProt Q27743); assay: PfLDH activity inhibition – cell lysate, 3D7 strain, counter-screen for P. falciparum growth inhibition project (AID 2304);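 also: 0% = vehicle and 100% = reference inhibitor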; settings: P. falciparum 3D7 crude extract, LDH APAD/NBT absorbance; at 2 µM; active compounds read high
# [4] = inhibition of 3D7 malaria parasite growth – strain 3D7 (AID 2306);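 also: 0% = DMSO wells and 100% = chloroquine plus artemisinin control wells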; settings: P. falciparum 3D7 erythrocytic growth, LDH absorbance, 72 h; at 2 µM; active compounds read high
# [5] = target: Calcium-dependent protein kinase 1 (Plasmodium falciparum (isolate 3D7)) (UniProt P62344); assay: PfCDPK1 kinase inhibitors, biochemical, TCAMS library (AID 1159585; cut-off not given, nearly all actives have IC50 up to about 0.98 µM;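 also: inhibitors leave more ATP so luminescence rises with inhibition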); settings: recombinant PfCDPK1, Kinase-Glo ATP depletion luminescence
# [6] = target: Plasmodium falciparum protein kinase 6 (PK6, PF3D7_1337100) (UniProt Q8IDW1); assay: PfPK6 kinase inhibitors, biochemical, TCAMS library (AID 1159586); settings: recombinant PfPK6, Kinase-Glo ATP depletion luminescence
# [7] = target: Protein kinase 7 (PK7), Plasmodium falciparum 3D7 (PF3D7_0213400) (UniProt Q7YTF7); assay: inhibition of Plasmodium PK7 catalytic activity – biochemical, TCAMS antimalarial set, Kinase-Glo luminescence (AID 1159587); settings: recombinant PfPK7, Kinase-Glo ATP depletion luminescence
# [8] = target: Calcium-dependent protein kinase 4 (Plasmodium falciparum (isolate 3D7)) (UniProt Q8IBS5); assay: PfCDPK4 kinase inhibitors, biochemical, TCAMS library (AID 1159588; cut-off not given, nearly all actives have IC50 up to about 0.91 µM); settings: recombinant PfCDPK4, Kinase-Glo ATP depletion luminescence
# Sequence of Calcium-dependent protein kinase 4 (Plasmodium falciparum (isolate 3D7)) (Q8IBS5 whole entry, looked up): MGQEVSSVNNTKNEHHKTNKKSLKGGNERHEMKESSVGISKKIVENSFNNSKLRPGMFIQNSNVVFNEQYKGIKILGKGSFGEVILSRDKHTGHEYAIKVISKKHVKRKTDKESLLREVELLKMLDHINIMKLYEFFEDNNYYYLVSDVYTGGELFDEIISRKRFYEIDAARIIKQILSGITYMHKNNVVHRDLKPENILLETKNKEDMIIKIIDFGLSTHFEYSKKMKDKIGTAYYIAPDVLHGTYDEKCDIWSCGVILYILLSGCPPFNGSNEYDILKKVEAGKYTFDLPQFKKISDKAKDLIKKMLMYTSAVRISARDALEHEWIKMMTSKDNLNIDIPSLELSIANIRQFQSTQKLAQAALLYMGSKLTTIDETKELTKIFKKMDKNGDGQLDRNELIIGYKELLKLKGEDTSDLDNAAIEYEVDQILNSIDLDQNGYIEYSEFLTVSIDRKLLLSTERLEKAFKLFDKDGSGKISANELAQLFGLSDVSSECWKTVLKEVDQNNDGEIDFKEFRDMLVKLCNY
# Sequence of Calcium-dependent protein kinase 1 (Plasmodium falciparum (isolate 3D7)) (P62344 whole entry, looked up): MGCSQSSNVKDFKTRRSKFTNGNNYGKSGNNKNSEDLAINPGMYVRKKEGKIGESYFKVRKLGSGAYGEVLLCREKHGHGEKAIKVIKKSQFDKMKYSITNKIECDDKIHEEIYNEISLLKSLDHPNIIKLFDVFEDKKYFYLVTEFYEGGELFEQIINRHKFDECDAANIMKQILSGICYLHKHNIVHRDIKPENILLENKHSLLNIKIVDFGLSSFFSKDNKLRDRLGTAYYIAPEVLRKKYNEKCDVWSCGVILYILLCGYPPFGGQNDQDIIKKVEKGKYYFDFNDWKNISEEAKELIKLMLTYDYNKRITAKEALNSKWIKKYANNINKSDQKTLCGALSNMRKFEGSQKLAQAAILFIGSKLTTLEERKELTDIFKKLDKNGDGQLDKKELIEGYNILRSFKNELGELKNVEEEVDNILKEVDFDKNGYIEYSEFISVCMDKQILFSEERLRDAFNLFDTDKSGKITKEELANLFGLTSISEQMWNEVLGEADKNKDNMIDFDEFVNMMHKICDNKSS
# Sequence of L-lactate dehydrogenase (Plasmodium falciparum (isolate CDC / Honduras)) (Q27743 whole entry, looked up): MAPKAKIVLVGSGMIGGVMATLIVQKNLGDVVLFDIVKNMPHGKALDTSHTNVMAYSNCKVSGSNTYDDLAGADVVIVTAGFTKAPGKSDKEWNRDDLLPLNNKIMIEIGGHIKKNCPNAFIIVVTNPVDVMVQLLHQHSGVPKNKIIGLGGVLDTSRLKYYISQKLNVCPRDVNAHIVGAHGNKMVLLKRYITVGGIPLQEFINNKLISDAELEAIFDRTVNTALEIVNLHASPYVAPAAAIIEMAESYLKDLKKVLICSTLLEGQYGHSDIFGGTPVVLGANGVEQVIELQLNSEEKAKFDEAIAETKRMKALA
# Sequence of Protein kinase 7 (PK7), Plasmodium falciparum 3D7 (PF3D7_0213400) (Q7YTF7 1-343): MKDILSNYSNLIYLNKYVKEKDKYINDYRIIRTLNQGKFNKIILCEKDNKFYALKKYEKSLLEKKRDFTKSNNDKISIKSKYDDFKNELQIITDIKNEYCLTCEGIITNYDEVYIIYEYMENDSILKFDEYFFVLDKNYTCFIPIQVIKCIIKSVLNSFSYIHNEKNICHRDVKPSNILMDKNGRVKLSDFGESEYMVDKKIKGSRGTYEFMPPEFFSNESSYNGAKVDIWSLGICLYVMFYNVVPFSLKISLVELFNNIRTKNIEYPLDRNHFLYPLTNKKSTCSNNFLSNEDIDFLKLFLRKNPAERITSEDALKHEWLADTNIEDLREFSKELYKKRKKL
# Sequence of Plasmodium falciparum protein kinase 6 (PK6, PF3D7_1337100) (Q8IDW1 1-305): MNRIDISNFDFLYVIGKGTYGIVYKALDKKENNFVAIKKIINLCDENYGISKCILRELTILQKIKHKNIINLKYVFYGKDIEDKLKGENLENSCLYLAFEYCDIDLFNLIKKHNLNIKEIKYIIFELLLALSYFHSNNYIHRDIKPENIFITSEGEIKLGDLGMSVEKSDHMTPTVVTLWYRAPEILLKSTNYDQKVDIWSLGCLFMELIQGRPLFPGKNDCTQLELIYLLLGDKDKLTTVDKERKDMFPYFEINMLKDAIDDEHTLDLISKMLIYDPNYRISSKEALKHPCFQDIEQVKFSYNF
Compound,growth inhibition [1],inhibition [2],inhibition [3] [%],growth inhibition [4],outcome [5],outcome [6],outcome [7],outcome [8]
COc1ccc(CN2CCC(C(=O)Nc3cccc(-c4cccc(Cl)c4)c3)CC2)cc1O,0%,25%,-2,91% (active),inactive,inactive,inactive,inactive
COc1ccc2nccc([C@@H](O)CN3CCC(NC(=O)C(=O)c4c[nH]c5c(C)cccc45)CC3)c2c1,94% (active),17%,-3,102% (active),inactive,inactive,inactive,inactive
Cc1nc(N)nc(N)c1OCc1ccc(Cl)c(Cl)c1,5%,14%,-2,97% (active),inactive,inactive,inactive,inactive
O[C@@H](c1ccccc1)[C@@H]1CN(Cc2ccccc2)CC[C@@]1(O)c1ccccc1,82% (active),4%,-2,91% (active),inactive,inactive,inactive,inactive
CCNc1cc(C(=O)N[C@@H](Cc2ccccc2)[C@H](O)CNC(C)CCCC(C)C)cc(N2CCCS2(=O)=O)c1 (stereo not given in full),98% (active),2%,5,99% (active),inactive,inactive,inactive,inactive
O=C(Nc1ccc(-c2ccc(-c3nc4ccc(C(F)(F)F)cc4[nH]3)s2)cc1)c1cnc[nH]1,61% (active),66% (active),5,92% (active),inactive,inactive,inactive,inactive
CCN(CC)CCNC(=O)c1ccc(NC(=O)c2cc(-c3ccncc3)nc3ccccc23)cc1,2%,1%,-3,97% (active),inactive,inactive,inactive,inactive
COc1cccc([C@@H](CC(=O)Nc2cc(C(F)(F)F)ccc2OC)Nc2ccc(C#N)c3ccccc23)c1,53% (active),19%,-3,96% (active),inactive,inactive,inactive,inactive
CC1(C)N=C(N)N=C(N)N1OCCCO,-1%,27%,-2,96% (active),inactive,inactive,inactive,inactive
COc1cc2nc(NCC3CCN(c4nc(N)c5cc(OC)c(OC)cc5n4)CC3)nc(N)c2cc1OC,73% (active),12%,-2,92% (active),inactive,inactive,inactive,inactive
CN1CCC(NCc2ccc(-c3ccc(S(=O)(=O)NCc4ccccc4)c(F)c3)cc2)CC1,89% (active),53% (active),-3,99% (active),inactive,inactive,inactive,inactive
Cc1cccc(C(=O)Nc2ccnc(N(C)CCCN(C)Cc3cccc(C#N)c3)c2)c1,12%,1%,-2,92% (active),inactive,inactive,inactive,inactive
NC1(C(=O)O)Cc2ccc(Cl)cc2C1 (stereo not given),1%,0%,-3,93% (active),inactive,inactive,inactive,inactive
CC(=O)Nc1ccc(COc2ccc(Nc3ccnc4cc(-c5ccccn5)ccc34)cc2)cc1,94% (active),99% (active),3,99% (active),inactive,inactive,inactive,inactive
CN(CCN1CCC(c2c[nH]c3ccccc23)CC1)c1ccc(-c2nc3cc(Cl)c(Cl)cc3[nH]2)cc1,101% (active),22%,-1,101% (active),inactive,inactive,inactive,inactive
CCN(CC)CCN(CCCc1ccc(-c2ccc(C(F)(F)F)cc2)cc1)C(=O)Cn1c(CCc2cccc(F)c2F)nc(=O)c2ccccc21,49%,37%,3,101% (active),inactive,inactive,inactive,inactive
CC1(CCCCN2CCC(c3c[nH]c4cnccc34)CC2)C(=O)Nc2cccc(Cl)c21 (stereo not given),-1%,26%,0,100% (active),inactive,inactive,inactive,inactive
CC1CCCN(Cc2cc(Cl)cc(Cl)c2O)C1 (stereo not given),77% (active),22%,5,89% (active),inactive,inactive,inactive,inactive
NCC(=O)NC12CC3CC(CC(C3)C1)C2,-4%,15%,-2,87% (active),inactive,inactive,inactive,inactive
Fc1cccc(COc2ccc(Nc3ncnc4cc(/C=C/[C@@H]5CCCN5)sc34)cc2Cl)c1,56% (active),17%,-7,100% (active),inactive,inactive,inactive,inactive

Compound,growth inhibition [1],inhibition [2],inhibition [3] [%],growth inhibition [4],outcome [5],outcome [6],outcome [7],outcome [8]
CN(C)CCCN1C(=O)c2[nH]nc(-c3ccc(Cl)cc3O)c2C1c1ccc(Cl)cc1 (stereo not given),15%,57% (active),4,99% (active),inactive,inactive,inactive,inactive
O=C1[C@H]2C(c3ccc(Cl)c(Cl)c3)N3CC(OCc4ccccc4)CC3(C(=O)O)[C@H]2C(=O)N1c1ccc(Br)cc1 (stereo not given in full),86% (active),14%,2,104% (active),inactive,inactive,inactive,inactive
CCOc1ccc(-c2nonc2NC(=O)c2ccccc2Cl)cc1OCC,100% (active),3%,4,101% (active),inactive,inactive,inactive,inactive
O=C(Nc1cccc(-c2nn3ccccc3c2-c2ccnc(Nc3ccc(Cc4ccncc4)cc3)n2)c1)c1c(F)cccc1F,97% (active),43%,-1,97% (active),inactive,inactive,inactive,inactive
COc1cccc(Cc2cnc3nc(N)nc(N)c3c2C)c1,76% (active),57% (active),0,94% (active),inactive,inactive,inactive,inactive
CCc1cn2c3c(cc(C(=O)N[C@@H](Cc4ccccc4)[C@H](O)CNCc4ccccc4C)cc13)N(C)S(=O)(=O)CC2,98% (active),3%,5,98% (active),inactive,inactive,inactive,inactive
CCCCN(CCCC)C(=Nc1cccc(Cl)c1Cl)Nc1ccc(C#N)cc1O,69% (active),4%,-6,89% (active),inactive,inactive,inactive,inactive
CCOC(=O)c1ccc(NC(=O)N[C@@H](Cc2ccccc2)C(=O)NC2CCN(Cc3ccc(O)cc3)C2)cc1 (stereo not given in full),2%,7%,-6,95% (active),inactive,inactive,inactive,inactive
CCN(CC)CCN(Cc1ccc(-c2ccc(C(F)(F)F)cc2)cc1)C(=O)c1ccc(-c2ccc(C#N)cc2)cc1,31%,38%,-5,89% (active),inactive,inactive,inactive,inactive
O=c1cc(NCC2(CNCc3cn(Cc4ccccc4)c4ccccc34)CCCCC2)[nH]c2ccccc12,56% (active),27%,1,100% (active),inactive,inactive,inactive,inactive
CCC(C)c1ccc(NC(=O)C(C)c2ccc([N+](=O)[O-])cc2)cc1 (stereo not given),100% (active),14%,-3,101% (active),inactive,inactive,inactive,inactive
COc1ccc(CN2CCN(Cc3cc(Cl)ccc3O)CC2CCO)c(C)c1C (stereo not given),76% (active),1%,3,94% (active),inactive,inactive,inactive,inactive
Cc1cc(F)ccc1-c1nc(N(C)CCN(C)C(=O)N(C)c2ccccc2)nc2c1ccc(=O)n2-c1c(F)cccc1F,77% (active),-1%,2,87% (active),inactive,inactive,inactive,inactive
CCCCN1CCCC[C@H]1[C@@H](O)c1ccnc2ccc(OCC)cc12,88% (active),6%,-2,100% (active),inactive,inactive,inactive,inactive
C=CC[C@H](C[C@H](O)[C@H](Cc1ccccc1)NC(=O)c1nn(-c2ccccc2)nc1C)C(=O)NC1CCCCC1,3%,6%,5,94% (active),inactive,inactive,inactive,inactive
Clc1cc(Nc2ncnc3cc(C#C[C@H]4CCCN4)sc23)cc2[nH]c(Cc3ccccc3)nc12,57% (active),29%,1,91% (active),inactive,inactive,inactive,inactive
COc1ccc(-c2cnc3ccc(NCc4ccc(S(N)(=O)=O)cc4)nn23)cn1,98% (active),16%,0,98% (active),inactive,inactive,inactive,inactive
O=[N+]([O-])c1cccc(CNC2CCN(Cc3ccc(-c4ccccc4)cc3)CC2)c1,96% (active),25%,1,100% (active),inactive,inactive,inactive,inactive
NC(N)=Nc1nc(-c2cccc(NC(=O)Cc3ccccc3)c2)cs1,9%,1%,-8,99% (active),inactive,inactive,inactive,inactive
CC1(C)N=C(N)N=C(N)N1c1cccc(C(F)(F)F)c1,68% (active),60% (active),0,95% (active),inactive,inactive,inactive,inactive
